SMILES strings stand for the structures. Compounds without any hit were thinned out: in the full panel of roughly 83,000, 20% have a hit.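 Cell lines were cultured in 96-well plates, exposed to a single compound concentration, and assessed for percent growth 48 hours later.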 A number with no mark means an inactive call. Activity calls are given as the source filed them. The calls were made as follows: active = growth percent below 10; inactive = the rest.

Assay in all cases: NCI-60 one-dose screen, 48 h (100 = growth as untreated, 0 = no growth, -100 = all killed)
In one assay the test system is HCT-15 colon. To be noted: 10 µM unless noted.
In another assay the test system is HT29 colon. To be noted: 10 µM unless noted.
In another assay the test system is SNB-75 CNS. To be noted: 10 µM unless noted.
The next assay deals with SNB-19 CNS. To be noted: 10 µM unless noted.
Another assay deals with U251 CNS. To be noted: 10 µM unless noted.
In the next assay the test system is PC-3 prostate. To be noted: 10 µM unless noted.
The next assay deals with SK-MEL-5 melanoma. To be noted: 10 µM unless noted.
The subject of the next assay is UACC-62 melanoma. To be noted: 10 µM unless noted.
The next assay deals with LOX IMVI melanoma. To be noted: 10 µM unless noted.
The test system of another assay is SK-MEL-28 melanoma. To be noted: 10 µM unless noted.
The test system of the next assay is SK-MEL-2 melanoma. To be noted: 10 µM unless noted.
Another assay concerns EKVX NSCLC. To be noted: 10 µM unless noted.
Another assay deals with SN12C renal. To be noted: 10 µM unless noted.
The test system of a further assay is UO-31 renal. To be noted: 10 µM unless noted.
For a further assay, the system named is TK-10 renal. To be noted: 10 µM unless noted.
Another assay relates to ACHN renal. To be noted: 10 µM unless noted.
The next assay deals with CAKI-1 renal. To be noted: 10 µM.
The test system of another assay is A498 renal. To be noted: 10 µM unless noted.
The subject of another assay is CCRF-CEM leukemia. To be noted: 10 µM unless noted.
For the next assay, the system named is MOLT-4 leukemia. To be noted: 10 µM unless noted.

Turning to `COc1ccc(NC2=C(Cl)C(=O)C(C)=C(C)C2=O)cc1`, the growth in the assay with HCT-15 colon is 94.8%; in the assay on HT29 colon, 106%; in the assay on SNB-75 CNS, 71.7%; in the assay on SNB-19 CNS, 95.2%; in the assay on U251 CNS, 88.6%; in the assay with PC-3 prostate, 74.7%. Besides, the growth in the assay on SK-MEL-5 melanoma was 97.7%; in the assay on UACC-62 melanoma, 91%; in the assay with LOX IMVI melanoma it was 65.8%; with SK-MEL-28 melanoma it was 103%; in the assay on SK-MEL-2 melanoma it was 89.6%; with EKVX NSCLC, 31.4%. The growth with SN12C renal was 87.7%; in the assay with UO-31 renal, 89.9%; with TK-10 renal, 149%; in the assay with ACHN renal, 88.8%; with CAKI-1 renal, 91.5%; in the assay on A498 renal, 83.3%. The growth is 2.14% (active) in the assay with CCRF-CEM leukemia and 21.8% in the assay with MOLT-4 leukemia.
For the compound `Cc1cnc2nc(NN)[nH]n12`, the growth in the assay with HCT-15 colon was 101%; in the assay on HT29 colon, 103%; in the assay with SNB-75 CNS, 95.6%; in the assay with SNB-19 CNS, 95.3%; in the assay on U251 CNS, 101%; in the assay with PC-3 prostate, 98.3%. In addition, the growth was 99.8% in the assay on SK-MEL-5 melanoma; 95.6% in the assay with UACC-62 melanoma; 87.5% with LOX IMVI melanoma; 108% with SK-MEL-28 melanoma; 102% in the assay with SK-MEL-2 melanoma; 98.5% in the assay with EKVX NSCLC. Besides, the growth in the assay with SN12C renal is 98.6%; in the assay on UO-31 renal, 81.3%; in the assay on TK-10 renal, 105%; in the assay with ACHN renal, 98.4%; in the assay with CAKI-1 renal it was 86.2%; in the assay with A498 renal, 111%. The growth in the assay on CCRF-CEM leukemia and with MOLT-4 leukemia was 102% each time.
On to `O=c1oc2ccc(-c3ccc(F)cc3F)cc2c(=O)n1-c1ccc(F)c(F)c1`, for which the growth was 3.09% (active) in the assay with HCT-15 colon; 88.8% in the assay with HT29 colon; 14.9% in the assay with SNB-75 CNS; 12.2% with SNB-19 CNS; 11.9% with U251 CNS; 13.3% with PC-3 prostate. For the same compound, the growth in the assay on SK-MEL-5 melanoma was -77.4% (active); with UACC-62 melanoma, -12.8% (active); with LOX IMVI melanoma it was 17.8%; in the assay on SK-MEL-28 melanoma it was 19.9%; in the assay on SK-MEL-2 melanoma, -14.3% (active); with EKVX NSCLC, 9.2% (active). The growth with SN12C renal was 2.02% (active); in the assay on UO-31 renal it was -12.4% (active); with TK-10 renal, 10.8%; in the assay with ACHN renal, 2.6% (active); in the assay with CAKI-1 renal, -15.4% (active); with A498 renal, -42.6% (active). Also, the growth in the assay on CCRF-CEM leukemia is 16.4%; with MOLT-4 leukemia it was 6.43% (active).
Take `COc1ccc2oc3c4[nH]c5ccccc5c4c4c(c3c2c1)C(=O)N(O)C4=O`: the growth is 105% in the assay with HCT-15 colon; 104% with HT29 colon; 89.1% in the assay with SNB-75 CNS; 95.2% in the assay with SNB-19 CNS; 106% with U251 CNS; 85.8% in the assay with PC-3 prostate. Also, the growth is 101% in the assay with SK-MEL-5 melanoma; 94.6% in the assay with UACC-62 melanoma; 116% in the assay with LOX IMVI melanoma; 106% in the assay with SK-MEL-28 melanoma; 107% with SK-MEL-2 melanoma; 97.8% in the assay on EKVX NSCLC. Besides, the growth with SN12C renal is 94.7%; in the assay with UO-31 renal, 82.2%; in the assay with TK-10 renal, 140%; in the assay with ACHN renal it was 97.9%; in the assay with CAKI-1 renal, 80.4%; with A498 renal, 75.4%. The growth with CCRF-CEM leukemia was 91.4%; in the assay with MOLT-4 leukemia, 116%.
On to `CC(=O)Nc1nc2c(s1)C1=CC[C@H]3[C@@H]4CC[C@H](C(C)=O)[C@@]4(C)CC[C@@H]3[C@@]1(C)CC2`, for which the growth was 26.4% with HCT-15 colon; 27.7% with HT29 colon; 47.8% with SNB-75 CNS; 69% with SNB-19 CNS; 44.4% with U251 CNS; 43% in the assay on PC-3 prostate. For the same compound, the growth is 93.6% with SK-MEL-5 melanoma; 73.7% in the assay with UACC-62 melanoma; 59.6% in the assay with LOX IMVI melanoma; 49% in the assay on SK-MEL-28 melanoma; 56.2% in the assay on SK-MEL-2 melanoma; 68.7% with EKVX NSCLC. Further, the growth is 86.4% with SN12C renal; 65.4% in the assay with UO-31 renal; 124% in the assay with TK-10 renal; 77.6% in the assay with ACHN renal; 80.3% in the assay with CAKI-1 renal; 74.5% with A498 renal. In addition, the growth with CCRF-CEM leukemia was 49%; with MOLT-4 leukemia, 1.44% (active).
Take `CC[C@]12C=CCN3CC[C@]4(C(=C(C(=O)OC)C1)Nc1cc5c(cc14)[C@@H]1[C@H](O5)[C@@H](O)[C@@]4(CC)CC(C(=O)OC)=C5Nc6cc(OC)ccc6[C@@]56CCN1[C@@H]46)[C@@H]32`: the growth was -19.9% (active) in the assay on HCT-15 colon; 2.83% (active) with HT29 colon; 21.1% in the assay on SNB-75 CNS; 3.1% (active) with SNB-19 CNS; 3.18% (active) in the assay on U251 CNS; 9.02% (active) in the assay with PC-3 prostate. Further, the growth with SK-MEL-5 melanoma is -2.36% (active); in the assay with UACC-62 melanoma, 8.98% (active); in the assay on LOX IMVI melanoma it was -85.9% (active); in the assay with SK-MEL-28 melanoma, 1.92% (active); in the assay with SK-MEL-2 melanoma, 32.1%; in the assay on EKVX NSCLC, 19.1%. Also, the growth was 16.4% in the assay with SN12C renal; 11.9% in the assay with UO-31 renal; 14.1% in the assay with TK-10 renal; -42.5% (active) in the assay on ACHN renal; 2.12% (active) with CAKI-1 renal; -65.9% (active) in the assay with A498 renal. Besides, the growth in the assay on CCRF-CEM leukemia was 5.92% (active).
In the case of `CC(=O)Nc1ccc(C)c(Nc2cc(-c3ccc(-n4cccn4)cc3)[nH]n2)c1`, the growth in the assay with HCT-15 colon was 41.3%; in the assay on HT29 colon it was 27.8%; in the assay on SNB-75 CNS, 64.2%; in the assay on SNB-19 CNS, 45.7%; in the assay with U251 CNS, 42.5%; with PC-3 prostate, 65.3%. The growth in the assay on SK-MEL-5 melanoma was 53.6%; in the assay with UACC-62 melanoma, 46.7%; in the assay on LOX IMVI melanoma it was 60%; in the assay on SK-MEL-28 melanoma, 61%; in the assay on SK-MEL-2 melanoma it was 3.79% (active); in the assay with EKVX NSCLC, 74.7%. The growth in the assay with SN12C renal is 60.9%; in the assay on UO-31 renal it was 60.6%; in the assay with TK-10 renal, 89.6%; in the assay with ACHN renal it was 65.8%; with CAKI-1 renal, 47.2%; with A498 renal it was 27.3%. Also, the growth in the assay on CCRF-CEM leukemia was 26.1%; in the assay on MOLT-4 leukemia, 47.8%.

The record behind these values is PubChem BioAssay (NCI).
